High-throughput results deposited in PubChem BioAssay by Sanford-Burnham Center for Chemical Genomics.
This is one part of a sample in which hits are shown more often than they occur.
DUSP3 inh = VHR1 (DUSP3) phosphatase inhibition | inhibition, % at 20 µM | recombinant VHR phosphatase, colorimetric substrate read-out | 50,000 compounds, 0.7% hits | AID 1992 | P51452; in the data active = inhibition above about 60%
Target sequence (P51452 whole entry, looked up): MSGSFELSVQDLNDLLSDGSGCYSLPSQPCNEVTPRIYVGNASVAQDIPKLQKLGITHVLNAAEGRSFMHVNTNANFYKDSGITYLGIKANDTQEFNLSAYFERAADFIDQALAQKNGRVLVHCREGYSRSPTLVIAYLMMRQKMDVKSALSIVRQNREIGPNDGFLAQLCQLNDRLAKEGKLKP
Active calls of the source: *; + = active, no number.

SMILES	DUSP3 inh
COc1cc(OC)c(OC)cc1/C=N/NC(=O)CCC1C(=O)NN=C1C (stereo not given)	3
CCCC1=NN2C(=N)/C(=C/c3ccc(OCc4ccc(F)cc4)c(OCC)c3)C(=O)N=C2S1	100*
Cc1ccccc1OCC(=O)Nc1nc(-c2ccc(Br)cc2)cs1	-16
O=C(c1ccccc1Cl)N1CCN(c2nc(-c3ccccc3)c3cc(Br)ccc3n2)CC1	-7
CCC(CO)N=Cc1c(O)n(-c2c(Cl)cccc2Cl)c2ccccc12 (stereo not given)	98*
N/C(Cc1cccc2ccccc12)=N\OC(=O)c1ccc(F)cc1	-16
Cc1nc(NC(=O)c2ccccc2)sc1-c1csc(Nc2cccc(C(=O)O)c2)n1	-8
CCCC1=NN2C(=N)/C(=C/c3ccc(-c4ccc([N+](=O)[O-])cc4Br)o3)C(=O)N=C2S1	111*
Cc1nc2ncccn2c1-c1csc(Nc2cccc(O)c2)n1	61
Cc1cc(/C=C2/SC(=O)NC2=O)c(C)n1-c1cccc(Cl)c1	-3
O=C(Nc1ccccc1C(F)(F)F)c1cccc(OCc2ccccc2)c1	114*
Cn1cnnc1Sc1nc2c(c(=O)n(C)c(=O)n2C)n1Cc1ccc(Cl)cc1Cl	-8
CCOC(=O)c1c(NC(=S)NC(=O)c2ccccc2)sc2c1CCC(C)C2 (stereo not given)	-37
O=C(Nc1cccc2ccccc12)C1C2CCC3C(CCC21)C3(Cl)Cl (stereo not given)	-14
Cc1cccc(N2CCN(C(=O)CCCOc3ccc(Cl)cc3Cl)CC2)c1C	6
Cc1cc(C)cc(-n2c(O)c(/C=C3\C=Nc4ccccc43)c(=O)[nH]c2=O)c1	-14
CC(C)=C1C(=O)NN(c2ccc(C)c(Cl)c2)C1=O	0
O=C(Nc1ccccc1C(F)(F)F)c1ccc2ccccc2c1	16
COc1ccc(Br)cc1C(=O)Nc1cc2nn(-c3ccc(C)cc3)nc2cc1C	3
O=C1OC(c2ccccc2)=C/C1=C/c1ccc(-c2ccc([N+](=O)[O-])cc2Br)o1	0
Cn1c(-c2ccc(-c3nc4cnccc4n3C)cc2)nc2cnccc21	71*
Cc1c(Cl)cccc1N=C1NC(=O)/C(=C/c2ccc(-c3ccccc3C(=O)O)o2)S1	86*
CC(C)Oc1ccccc1C1CC(=O)Nc2c1cc(Br)c1ccccc21 (stereo not given)	108*
COc1ccc(Cl)cc1/C=C1/C(=O)NN(c2cccc(Br)c2)C1=O	6
CCn1c(C(O)c2cccc(OC)c2)nc2ccccc21 (stereo not given)	0
SMILES	DUSP3 inh
CC(C)(C)NC(=O)c1cccc(NC(=O)c2cccs2)c1	7
Cn1c(-c2nc3ccccc3n2C)nc2ccccc21	-7
COc1ccc(NC(=O)Cn2nc(C(F)(F)F)c(Cl)c2C)cc1OC	19
COc1ccc(CCNC(=O)COc2ccc(C)cc2Br)cc1	-12
CCn1c(O)c(N=NC(=O)c2ccccc2Cl)c2ccccc21	-10
CCOC(=O)C1=NNC2(c3ccc(Cl)cc3)C(=O)N(c3cccc(OC)c3)C(=O)C12 (stereo not given)	100*
CCOc1ccc(N2C(=O)NC(=O)/C(=C\c3cc(Br)ccc3OC)C2=O)cc1	-32
C=C(C)COc1ccc2c3c(c(=O)oc2c1C)CCCC3	-8
O=C(Nc1ccc2c(c1)oc1ccccc12)c1ccc(I)cc1	-36
CCOc1ccc(C2C3(OC(c4ccc(Cl)cc4)C24C(=O)c2ccccc2C4=O)C(=O)c2ccccc2C3=O)cc1 (stereo not given)	-10
COc1ccc(N2C(=O)/C(=C/c3ccc(-c4cc(C(=O)O)ccc4Cl)o3)C(=O)NC2=S)cc1	-8
Cc1cccc(NC(=O)c2cc(-c3cccs3)nc3ccccc23)c1	-11
O=C(NCCCNc1ccc(Cl)cc1[N+](=O)[O-])c1ccccc1F	-13
O=S1(=O)CCC(NC(=S)N/N=C/c2ccc(-c3ccc(Br)cc3)o2)C1 (stereo not given)	-7
CCOC(=O)CNC(=O)CN1CC1C(=O)OCC (stereo not given)	0
O=C(N/N=C/c1ccco1)c1cc(-c2cccc([N+](=O)[O-])c2)n[nH]1	2
CSc1ccc(C2CC(=O)Nc3c2cc(Br)c2ccccc32)cc1 (stereo not given)	28
COc1ccc(C(=O)Nc2ccc(S(=O)(=O)Nc3cc(C)on3)cc2)c(OC)c1	110*
c1ccc2c(CNC34CC5CC(CC(C5)C3)C4)c[nH]c2c1	+
CC(C)c1ccc(/C=C2\SC(=S)NC2=O)cc1[N+](=O)[O-]	79*
C=CCN1C(=O)/C(=C/c2ccc(C)cc2)SC1=S	-13
Cc1ccc(NC(=S)NC(=O)c2ccco2)cc1	-3
O=C1C=CC(=O)N1c1cccc([N+](=O)[O-])c1	25
COc1ccc(NS(=O)(=O)c2cc(C(=O)c3ccc(Br)cc3)ccc2C)cc1	-6
CCC1CCc2c(sc(NC(=O)c3ccc([N+](=O)[O-])cc3Cl)c2C(=O)OC)C1 (stereo not given)	-3
SMILES	DUSP3 inh
CCCOC(=O)c1ccc(NC(=O)c2cc(Cl)c(OC)c(Cl)c2)cc1	-11
CCOc1ccccc1C1Nc2ccccc2NC2=C1C(=O)CC(c1ccc(OC)c(OC)c1)C2 (stereo not given)	44
CCOC(=O)c1sc(N/N=C/c2cccc(O)c2)nc1C	97*
CC(C)(C)c1ccc(OCC(=O)Nc2cccc([N+](=O)[O-])c2)cc1	-15
COc1ccccc1-n1cnc2cc(NC(=O)c3ccc(C)cc3)ccc21	-15
CCC1=NN2C(=N)/C(=C/c3ccc(-c4ccccc4[N+](=O)[O-])o3)C(=O)N=C2S1	-3
O=C1C(=O)N(c2ccccc2Br)C(=O)N1c1cccc(Cl)c1	2
CCOC(=O)C1NN=C(C(=O)c2ccc(OC)cc2)C1c1ccccc1Cl (stereo not given)	0
CC(C)NC(=O)C1C(c2ccccc2)=C1c1ccccc1	120*
N#Cc1c(N)sc2c1CCCCCC2	18
CCC(C)c1ccc(OCCOc2c(Cl)cc(/C=N/n3cnnc3)cc2OC)cc1 (stereo not given)	-2
COc1ccc(NC(=O)CN(c2c(C)n(C)n(-c3ccccc3)c2=O)S(=O)(=O)c2ccccc2)cc1	-19
O=C(O)c1ccc(/C=C2\SC(=S)N(C(Cc3ccccc3)C(=O)O)C2=O)cc1 (stereo not given)	-13
O=C(/C=C/c1ccco1)NCc1ccc2c(c1)OCO2	-3
O=C(O)c1cccc2c1NC(c1ccc(Cl)cc1)C1CC=CC21 (stereo not given)	86*
COc1ccc(C2CC(c3ccccc3O)=NN2)cc1 (stereo not given)	-7
O=C1/C(=C\c2cccc([N+](=O)[O-])c2)SC(=S)N1c1ccccc1	1
CCc1c(C#N)c(N)nc(SCC(=O)c2ccc(C)cc2)c1C#N	-8
Cc1ccc(C2Nc3ccc(C(=O)c4ccccc4)cc3NC3=C2C(=O)CC(C)(C)C3)o1 (stereo not given)	-5
O=C1CCCC2=C1C(c1ccc(F)cc1)Nc1ccc(C(=O)c3ccccc3)cc1N2 (stereo not given)	35
O=C1NC(=S)N(c2cccc(Br)c2)C(=O)/C1=C/c1ccc(Cl)cc1	19
O=C(O)C(Cc1ccccc1)N1C(=O)/C(=C/C=C/c2ccccc2)SC1=S (stereo not given)	92*
CCOc1ccc(C(=S)N2CCOCC2)cc1	6
CCOc1ccc2cc(S(=O)(=O)NCc3cccnc3)ccc2c1	2
Cc1ccc(NC(=O)/C(=C/c2ccc(N(C)C)cc2)NC(=O)c2ccccc2)cc1	-11
SMILES	DUSP3 inh
CCOc1cc(-c2ccc(O)cc2)cc(=O)c2c(C)oc(C)c12	-12
COc1ccccc1N1CCN(/N=C\c2ccccc2C(F)(F)F)CC1	6
O=C(/C=C/c1cc2c(cc1[N+](=O)[O-])OCCO2)c1c(-c2ccccc2)c2cc(Cl)ccc2[nH]c1=O	31
Cc1ccc(N2C(=O)/C(=C3/C(=O)N(C)c4ccccc43)SC2=S)cc1C	-8
CCN(CC)C(=O)c1sc(NC(=O)c2cc(OC)cc(OC)c2)c(C(=O)OC)c1C	95*
Cc1ccc(-c2ccccc2)n1-c1ccc(Cl)c(C(=O)O)c1	44
